# Measurements reported in paper PMC7862700, “An all-to-all approach to the identification of sequence-specific readers for epigenetic DNA modifications on cytosine”.
# Tests used:
# Test in all cases: DAPPL (digital affinity profiling via proximity ligation, sequencing); 10 mM Tris-HCl pH 7.5, 50 mM NaCl, 1 mM DTT, 4% glycerol, room temperature, 30 min; GST-TFs on glutathione beads, 16-mer random dsDNA library, 0.1% formaldehyde crosslink after washing; high values mean tight binding
# Details in all cases: protein: recombinant; tags: N-terminal GST; dsDNA, one strand shown
# [1] = target: T1, ERF (Homo sapiens, UniProt P50548 1-548)
# T1 sequence: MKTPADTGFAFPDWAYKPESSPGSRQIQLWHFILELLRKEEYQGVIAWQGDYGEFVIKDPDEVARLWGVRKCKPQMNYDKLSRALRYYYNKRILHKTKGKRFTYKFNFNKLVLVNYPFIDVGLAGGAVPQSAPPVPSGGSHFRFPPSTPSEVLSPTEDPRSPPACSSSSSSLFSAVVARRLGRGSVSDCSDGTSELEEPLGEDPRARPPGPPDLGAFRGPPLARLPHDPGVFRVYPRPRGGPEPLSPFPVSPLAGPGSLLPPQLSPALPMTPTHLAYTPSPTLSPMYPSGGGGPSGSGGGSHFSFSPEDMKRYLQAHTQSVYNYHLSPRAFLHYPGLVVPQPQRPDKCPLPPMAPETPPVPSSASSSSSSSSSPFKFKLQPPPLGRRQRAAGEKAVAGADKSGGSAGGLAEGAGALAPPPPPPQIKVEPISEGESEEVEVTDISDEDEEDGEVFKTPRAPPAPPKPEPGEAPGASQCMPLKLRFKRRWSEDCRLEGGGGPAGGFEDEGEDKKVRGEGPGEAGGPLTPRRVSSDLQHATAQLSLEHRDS
# In short: (§1)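 Human transcription factors carrying a GST fusion were produced in yeast, bound to glutathione beads, tagged with DNA barcodes and pooled together with a tag-only sample. Each pool was held with 200 nmole of a random double-stranded 16-mer DNA library in Tris/NaCl/DTT/glycerol buffer for 30 min at room temperature, then washed, crosslinked in 0.1% formaldehyde, proximity-ligated with BsaI/T4 ligase (1 h, 37 °C), PCR-amplified and sequenced on an Illumina NextSeq500. Binding signal is the read frequency of each hexamer for a given factor divided by its frequency in the tag-only sample.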
# [2] = target: T2, ETV3L (Homo sapiens, UniProt Q6ZN32 1-361)
# T2 sequence: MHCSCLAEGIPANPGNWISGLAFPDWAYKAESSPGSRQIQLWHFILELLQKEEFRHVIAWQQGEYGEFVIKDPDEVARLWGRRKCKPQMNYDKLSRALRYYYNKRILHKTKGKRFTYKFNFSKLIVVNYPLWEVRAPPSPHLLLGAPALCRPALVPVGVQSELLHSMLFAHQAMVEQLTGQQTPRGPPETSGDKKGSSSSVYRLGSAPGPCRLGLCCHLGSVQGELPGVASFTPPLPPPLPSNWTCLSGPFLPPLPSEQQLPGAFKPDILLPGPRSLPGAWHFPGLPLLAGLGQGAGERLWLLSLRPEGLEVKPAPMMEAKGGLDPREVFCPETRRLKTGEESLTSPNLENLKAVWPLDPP
# In short: as §1
# [3] = target: T3, ETS2 (Homo sapiens, UniProt P15036 1-469)
# T3 sequence: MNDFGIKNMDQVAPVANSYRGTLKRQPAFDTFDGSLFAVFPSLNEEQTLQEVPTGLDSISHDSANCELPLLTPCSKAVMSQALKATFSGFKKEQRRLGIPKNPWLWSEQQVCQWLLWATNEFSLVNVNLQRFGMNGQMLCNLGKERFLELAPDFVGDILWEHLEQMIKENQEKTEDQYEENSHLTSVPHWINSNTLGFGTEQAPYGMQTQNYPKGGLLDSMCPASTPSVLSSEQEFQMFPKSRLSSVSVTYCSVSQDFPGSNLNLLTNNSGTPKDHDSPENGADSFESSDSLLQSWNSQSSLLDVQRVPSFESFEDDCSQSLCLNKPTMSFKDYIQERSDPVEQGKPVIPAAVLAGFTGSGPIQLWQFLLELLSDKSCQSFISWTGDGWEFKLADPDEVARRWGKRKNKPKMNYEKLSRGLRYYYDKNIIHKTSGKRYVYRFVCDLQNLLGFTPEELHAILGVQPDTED
# In short: as §1
# [4] = target: T4, SPDEF (Homo sapiens, UniProt O95238 1-335)
# T4 sequence: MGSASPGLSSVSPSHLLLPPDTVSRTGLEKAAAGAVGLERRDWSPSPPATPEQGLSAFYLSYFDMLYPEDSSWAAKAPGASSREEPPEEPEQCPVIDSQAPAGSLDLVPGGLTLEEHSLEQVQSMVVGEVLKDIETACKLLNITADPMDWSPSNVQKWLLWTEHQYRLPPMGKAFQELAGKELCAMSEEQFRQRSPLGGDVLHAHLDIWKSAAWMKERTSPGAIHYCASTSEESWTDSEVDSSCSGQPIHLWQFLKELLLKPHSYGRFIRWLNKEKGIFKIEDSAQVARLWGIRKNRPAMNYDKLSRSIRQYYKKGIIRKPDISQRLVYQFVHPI
# In short: as §1
# [5] = target: T5, ETV7 (Homo sapiens, UniProt Q9Y603 1-341)
# T5 sequence: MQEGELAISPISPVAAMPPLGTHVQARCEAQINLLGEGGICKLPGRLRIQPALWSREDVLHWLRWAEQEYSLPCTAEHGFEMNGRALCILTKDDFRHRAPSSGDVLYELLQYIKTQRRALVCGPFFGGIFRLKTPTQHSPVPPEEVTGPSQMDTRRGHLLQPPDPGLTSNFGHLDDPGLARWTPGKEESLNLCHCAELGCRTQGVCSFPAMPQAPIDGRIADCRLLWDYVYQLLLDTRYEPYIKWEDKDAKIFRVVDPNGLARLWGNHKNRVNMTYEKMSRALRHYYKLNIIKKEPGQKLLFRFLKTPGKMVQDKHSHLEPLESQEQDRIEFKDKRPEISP
# In short: as §1
# [6] = target: T6, ELF5 (Homo sapiens, UniProt Q9UKW6-2 1-255)
# T6 sequence: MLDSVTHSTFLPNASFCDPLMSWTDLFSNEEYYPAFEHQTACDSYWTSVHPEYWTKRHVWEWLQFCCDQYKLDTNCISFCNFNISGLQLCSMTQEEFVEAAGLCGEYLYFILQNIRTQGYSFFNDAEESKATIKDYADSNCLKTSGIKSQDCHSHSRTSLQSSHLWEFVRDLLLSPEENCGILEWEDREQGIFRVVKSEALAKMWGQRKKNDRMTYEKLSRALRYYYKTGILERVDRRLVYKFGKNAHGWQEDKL
# In short: as §1
# [7] = target: T7, ETV3 (Homo sapiens, UniProt P41162-2 1-143)
# T7 sequence: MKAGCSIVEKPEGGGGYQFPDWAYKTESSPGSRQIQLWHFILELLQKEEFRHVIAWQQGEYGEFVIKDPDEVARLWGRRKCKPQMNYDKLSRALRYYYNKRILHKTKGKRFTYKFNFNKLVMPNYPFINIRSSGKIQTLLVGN
# In short: as §1
# [8] = target: ETV6 (Homo sapiens, UniProt P41212 1-452)
# ETV6, sequence (P41212 whole entry): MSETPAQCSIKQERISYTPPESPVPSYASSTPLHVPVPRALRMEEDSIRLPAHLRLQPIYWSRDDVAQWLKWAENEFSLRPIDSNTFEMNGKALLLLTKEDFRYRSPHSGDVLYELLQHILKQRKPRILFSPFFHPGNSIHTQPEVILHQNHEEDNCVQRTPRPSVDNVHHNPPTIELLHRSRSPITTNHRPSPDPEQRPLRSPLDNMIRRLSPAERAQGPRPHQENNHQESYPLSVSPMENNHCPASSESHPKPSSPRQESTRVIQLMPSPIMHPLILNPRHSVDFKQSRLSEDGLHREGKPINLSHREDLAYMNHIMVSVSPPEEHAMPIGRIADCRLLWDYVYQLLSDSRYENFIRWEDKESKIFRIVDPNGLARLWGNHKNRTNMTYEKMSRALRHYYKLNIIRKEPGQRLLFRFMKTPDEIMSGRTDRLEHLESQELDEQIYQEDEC
# In short: as §1
Sequence,binding signal [1],binding signal [2],binding signal [3],binding signal [4],binding signal [5],binding signal [6],binding signal [7],binding signal [8]
GGGCTC,"1.28 fold enrichment (6-mer frequency, TF over GST control)","1.32 fold enrichment (6-mer frequency, TF over GST control)","1.14 fold enrichment (6-mer frequency, TF over GST control)","1.09 fold enrichment (6-mer frequency, TF over GST control)","1.18 fold enrichment (6-mer frequency, TF over GST control)","1.12 fold enrichment (6-mer frequency, TF over GST control)","1.22 fold enrichment (6-mer frequency, TF over GST control)","1.19 fold enrichment (6-mer frequency, TF over GST control)"
GATATG,"1.09 fold enrichment (6-mer frequency, TF over GST control)","1.08 fold enrichment (6-mer frequency, TF over GST control)","1.18 fold enrichment (6-mer frequency, TF over GST control)","1.24 fold enrichment (6-mer frequency, TF over GST control)","1.07 fold enrichment (6-mer frequency, TF over GST control)","1.14 fold enrichment (6-mer frequency, TF over GST control)","1.12 fold enrichment (6-mer frequency, TF over GST control)","1.04 fold enrichment (6-mer frequency, TF over GST control)"
ACCAAC,"1.24 fold enrichment (6-mer frequency, TF over GST control)","1.13 fold enrichment (6-mer frequency, TF over GST control)","1.15 fold enrichment (6-mer frequency, TF over GST control)","1.22 fold enrichment (6-mer frequency, TF over GST control)","1.13 fold enrichment (6-mer frequency, TF over GST control)","1.13 fold enrichment (6-mer frequency, TF over GST control)","1.24 fold enrichment (6-mer frequency, TF over GST control)","1.2 fold enrichment (6-mer frequency, TF over GST control)"
TCCCGT,"1.4 fold enrichment (6-mer frequency, TF over GST control)","1.29 fold enrichment (6-mer frequency, TF over GST control)","1.34 fold enrichment (6-mer frequency, TF over GST control)","1.44 fold enrichment (6-mer frequency, TF over GST control)","1.32 fold enrichment (6-mer frequency, TF over GST control)","1.6 fold enrichment (6-mer frequency, TF over GST control)","1.27 fold enrichment (6-mer frequency, TF over GST control)","1.3 fold enrichment (6-mer frequency, TF over GST control)"
CGGCTA,"1.07 fold enrichment (6-mer frequency, TF over GST control)","1.19 fold enrichment (6-mer frequency, TF over GST control)","1.07 fold enrichment (6-mer frequency, TF over GST control)","1.25 fold enrichment (6-mer frequency, TF over GST control)","1.26 fold enrichment (6-mer frequency, TF over GST control)","1.19 fold enrichment (6-mer frequency, TF over GST control)","1.12 fold enrichment (6-mer frequency, TF over GST control)","1.27 fold enrichment (6-mer frequency, TF over GST control)"
GACCTG,"1.13 fold enrichment (6-mer frequency, TF over GST control)","1.33 fold enrichment (6-mer frequency, TF over GST control)","1.19 fold enrichment (6-mer frequency, TF over GST control)","1.12 fold enrichment (6-mer frequency, TF over GST control)","1.17 fold enrichment (6-mer frequency, TF over GST control)","1.21 fold enrichment (6-mer frequency, TF over GST control)","1.17 fold enrichment (6-mer frequency, TF over GST control)","1.14 fold enrichment (6-mer frequency, TF over GST control)"
CTGCGT,"1.13 fold enrichment (6-mer frequency, TF over GST control)","1.16 fold enrichment (6-mer frequency, TF over GST control)","1.15 fold enrichment (6-mer frequency, TF over GST control)","1.2 fold enrichment (6-mer frequency, TF over GST control)","1.23 fold enrichment (6-mer frequency, TF over GST control)","1.11 fold enrichment (6-mer frequency, TF over GST control)","1.13 fold enrichment (6-mer frequency, TF over GST control)","1.02 fold enrichment (6-mer frequency, TF over GST control)"
ATGTGG,"1.15 fold enrichment (6-mer frequency, TF over GST control)","1.16 fold enrichment (6-mer frequency, TF over GST control)","1.18 fold enrichment (6-mer frequency, TF over GST control)","1.05 fold enrichment (6-mer frequency, TF over GST control)","1.08 fold enrichment (6-mer frequency, TF over GST control)","1.15 fold enrichment (6-mer frequency, TF over GST control)","1.19 fold enrichment (6-mer frequency, TF over GST control)","1.2 fold enrichment (6-mer frequency, TF over GST control)"
